Data from PubChem BioAssay (NCATS).
Inconclusive results are not listed. Entries that show only a call come without a potency. The source made the active and inactive calls. Calls follow the shape of the dose curve; as a rule, active = well fitted curve in the direction sought with a large enough effect; inconclusive = small, poorly fitted or top-dose-only effect, or another doubt; inactive = no such curve, though single readings can be large; an effect the other way counts as inactive or inconclusive.

Test: Primary qHTS for inhibitors of nuclear receptor binding SET domain protein 2 (NSD2) in an isogenic RCH-ACV NSD2 p.E1099K mutant (9B) (AID 1645876)
Settings: RCH-ACV NSD2 E1099K (9B) viability, CellTiter-Glo, 72 h; series mostly up to 44.9 µM
Also: nearly all actives have a fitted effect of over 70% in size.

| Compound | Potency |
| --- | --- |
| Cc1cc(C)nc(NS(=O)(=O)c2ccc(N)cc2)n1 | inactive |
| O=C(O)/C=C/c1ccc(Cn2ccnc2)cc1 | inactive |
| NS(=O)(=O)c1ccc(NC(=O)CCC(=O)O)cc1 | inactive |
| CCCCCC(C)N (stereo not drawn) | inactive |
| Cc1ccc(S(=O)(=O)NC(=O)NC2CCCCCCC2)cc1 | inactive |
| CCOc1cc(NC(C)=O)ccc1C(=O)OC | inactive |
| CN1C[C@@H]2C[C@H]1CN2c1cc2c(cc1F)c(=O)c(C(=O)O)cn2C1CC1 | inactive |
| COc1ccc(-c2cc(=O)c3c(O)cc(O[C@@H]4O[C@H](CO[C@@H]5O[C@@H](C)[C@H](O)[C@@H](O)[C@H]5O)[C@@H](O)[C@H](O)[C@H]4O)cc3o2)cc1O | inactive |
| CC1CCN(CCCC(=O)c2ccc(F)cc2)CC1 | inactive |
| CC(=O)Oc1cccc(O)c1 | inactive |
| COc1ccc(Cc2cnc(N)nc2N)cc1OC | inactive |
| C/C=C/C(=O)N(CC)c1ccccc1C | inactive |
| O=C(NCCCN1CCOCC1)c1ccc(Cl)cc1 | inactive |
| CC(=O)[C@@]1(O)CC[C@H]2[C@@H]3C[C@H](C)C4=CC(=O)C=C[C@]4(C)[C@@]3(F)[C@@H](O)C[C@@]21C | inactive |
| O=C1c2ccccc2C(=O)C1c1ccc(Br)cc1 | inactive |
| Nc1ncnc2c1ncn2[C@@H]1O[C@H](COP(=O)(O)O)[C@@H](O)[C@H]1O | inactive |
| OCC(O)CS (stereo not drawn) | inactive |
| C[C@]1(Cn2ccnn2)[C@H](C(=O)O)N2C(=O)C[C@H]2S1(=O)=O | inactive |
| O=C(O)c1ccccc1OP(=O)(O)O | inactive |
| CC(C)(C)NCC(O)COc1cccc2c1CCC(=O)N2 (stereo not drawn) | inactive |

| Compound | Potency |
| --- | --- |
| C=CCN1C[C@H](C(=O)N(CCCN(C)C)C(=O)NCC)C[C@@H]2c3cccc4[nH]cc(c34)C[C@H]21 | inactive |
| COCC(=O)Nc1c(I)c(C(=O)NCC(O)CO)c(I)c(C(=O)N(C)CC(O)CO)c1I (stereo not drawn) | inactive |
| C1CCN2C[C@@H]3C[C@@H](CN4CCCC[C@@H]34)[C@H]2C1 | inactive |
| CC(C)CCOC(=O)c1ccc(N(C)C)cc1 | inactive |
| CC(C)c1cc2c(cc1S(=O)(=O)O)[C@@]1(C)CCC[C@@](C)(C(=O)O)[C@@H]1CC2 | inactive |
| CC[C@]12CCCN3CCc4c(n(c5ccccc45)[C@@](O)(C(=O)OC)C1)[C@@H]32 | inactive |
| O=C(CN1CCNCC1)NC1CCCCC1 | inactive |
| C[n+]1ccccc1/C=N/O | inactive |
| Cc1cccc(Nc2ccccc2C(=O)O)c1C | inactive |
| Cc1cc(NC(=O)C2=C(O)c3ccccc3S(=O)(=O)N2C)no1 | inactive |
| CC(C)CCCC(C)CCCC(C)CCCCC(C)CCCC(C)CCCC(C)C (stereo not drawn) | inactive |
| NC(=O)CCCCC1CCSS1 (stereo not drawn) | inactive |
| CC(=O)NS(=O)(=O)c1ccc(N)cc1 | inactive |
| CC(CN(C)C)C(C)(O)Cc1ccc(Cl)cc1 (stereo not drawn) | inactive |
| O=C(Cn1ccnc1[N+](=O)[O-])NCCO | inactive |
| CC(=O)Nc1ccc(C(=O)O)cc1 | inactive |
| NCC1CCC(C(=O)Oc2ccc(CCC(=O)O)cc2)CC1 (stereo not drawn) | inactive |
| O=C(Cn1ccnc1[N+](=O)[O-])NCc1ccccc1 | inactive |
| COC(=O)c1ccccc1C(=O)c1ccc(OCCN2CCCCC2)cc1 | inactive |

Test: Primary qHTS for inhibitors of nuclear receptor binding SET domain protein 2 (NSD2) in an RCH-ACV wild type WT cells (2C) (AID 1645877); also: potency is read from the fitted curve at half-maximal effect
Settings: RCH-ACV (leukaemia line) NSD2 WT (2C) viability, CellTiter-Glo, 72 h; series mostly up to 44.9 µM

| Compound | Potency |
| --- | --- |
| Cc1cc(C)nc(NS(=O)(=O)c2ccc(N)cc2)n1 | inactive |
| O=C(O)/C=C/c1ccc(Cn2ccnc2)cc1 | inactive |
| NS(=O)(=O)c1ccc(NC(=O)CCC(=O)O)cc1 | inactive |
| CCCCCC(C)N (stereo not drawn) | inactive |
| Cc1ccc(S(=O)(=O)NC(=O)NC2CCCCCCC2)cc1 | inactive |
| CCOc1cc(NC(C)=O)ccc1C(=O)OC | inactive |
| CN1C[C@@H]2C[C@H]1CN2c1cc2c(cc1F)c(=O)c(C(=O)O)cn2C1CC1 | inactive |
| COc1ccc(-c2cc(=O)c3c(O)cc(O[C@@H]4O[C@H](CO[C@@H]5O[C@@H](C)[C@H](O)[C@@H](O)[C@H]5O)[C@@H](O)[C@H](O)[C@H]4O)cc3o2)cc1O | inactive |
| CC1CCN(CCCC(=O)c2ccc(F)cc2)CC1 | inactive |
| CC(=O)Oc1cccc(O)c1 | inactive |
| COc1ccc(Cc2cnc(N)nc2N)cc1OC | inactive |
| C/C=C/C(=O)N(CC)c1ccccc1C | inactive |
| O=C(NCCCN1CCOCC1)c1ccc(Cl)cc1 | inactive |
| CC(=O)[C@@]1(O)CC[C@H]2[C@@H]3C[C@H](C)C4=CC(=O)C=C[C@]4(C)[C@@]3(F)[C@@H](O)C[C@@]21C | 3 nM (active) |
| O=C1c2ccccc2C(=O)C1c1ccc(Br)cc1 | inactive |
| Nc1ncnc2c1ncn2[C@@H]1O[C@H](COP(=O)(O)O)[C@@H](O)[C@H]1O | inactive |
| OCC(O)CS (stereo not drawn) | inactive |
| C[C@]1(Cn2ccnn2)[C@H](C(=O)O)N2C(=O)C[C@H]2S1(=O)=O | inactive |
| O=C(O)c1ccccc1OP(=O)(O)O | inactive |
| CC(C)(C)NCC(O)COc1cccc2c1CCC(=O)N2 (stereo not drawn) | inactive |

| Compound | Potency |
| --- | --- |
| C=CCN1C[C@H](C(=O)N(CCCN(C)C)C(=O)NCC)C[C@@H]2c3cccc4[nH]cc(c34)C[C@H]21 | inactive |
| COCC(=O)Nc1c(I)c(C(=O)NCC(O)CO)c(I)c(C(=O)N(C)CC(O)CO)c1I (stereo not drawn) | inactive |
| C1CCN2C[C@@H]3C[C@@H](CN4CCCC[C@@H]34)[C@H]2C1 | inactive |
| CC(C)CCOC(=O)c1ccc(N(C)C)cc1 | inactive |
| CC(C)c1cc2c(cc1S(=O)(=O)O)[C@@]1(C)CCC[C@@](C)(C(=O)O)[C@@H]1CC2 | inactive |
| CC[C@]12CCCN3CCc4c(n(c5ccccc45)[C@@](O)(C(=O)OC)C1)[C@@H]32 | inactive |
| O=C(CN1CCNCC1)NC1CCCCC1 | inactive |
| C[n+]1ccccc1/C=N/O | inactive |
| Cc1cccc(Nc2ccccc2C(=O)O)c1C | inactive |
| Cc1cc(NC(=O)C2=C(O)c3ccccc3S(=O)(=O)N2C)no1 | inactive |
| CC(C)CCCC(C)CCCC(C)CCCCC(C)CCCC(C)CCCC(C)C (stereo not drawn) | inactive |
| NC(=O)CCCCC1CCSS1 (stereo not drawn) | inactive |
| CC(=O)NS(=O)(=O)c1ccc(N)cc1 | inactive |
| CC(CN(C)C)C(C)(O)Cc1ccc(Cl)cc1 (stereo not drawn) | inactive |
| O=C(Cn1ccnc1[N+](=O)[O-])NCCO | inactive |
| CC(=O)Nc1ccc(C(=O)O)cc1 | inactive |
| NCC1CCC(C(=O)Oc2ccc(CCC(=O)O)cc2)CC1 (stereo not drawn) | inactive |
| O=C(Cn1ccnc1[N+](=O)[O-])NCc1ccccc1 | inactive |
| COC(=O)c1ccccc1C(=O)c1ccc(OCCN2CCCCC2)cc1 | inactive |
